Compounds without any hit were thinned out: in the full panel of roughly 83,000, 20% have a hit.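 Compound tested at a single concentration for 48 hours in 96-well plates; a percent growth value below 10 was scored as active.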 Unmarked numbers belong to inactive results. The source made the active and inactive calls.
Legend:
Assay in all cases: NCI-60 one-dose screen, 48 h (100 = growth as untreated, 0 = no growth, -100 = all killed)
Settings in all cases: 10 µM
RPMI-8226 leukemia = test system: RPMI-8226 leukemia
OVCAR-8 ovarian = test system: OVCAR-8 ovarian
OVCAR-5 ovarian = test system: OVCAR-5 ovarian
OVCAR-4 ovarian = test system: OVCAR-4 ovarian
SK-OV-3 ovarian = test system: SK-OV-3 ovarian
IGROV1 ovarian = test system: IGROV1 ovarian
HS 578T breast = test system: HS 578T breast
NCI/ADR-RES ovarian = test system: NCI/ADR-RES ovarian
OVCAR-3 ovarian = test system: OVCAR-3 ovarian

| Compound | growth (RPMI-8226 leukemia) | growth (OVCAR-8 ovarian) | growth (OVCAR-5 ovarian) | growth (OVCAR-4 ovarian) [%] | growth (SK-OV-3 ovarian) [%] | growth (IGROV1 ovarian) | growth (HS 578T breast) [%] | growth (NCI/ADR-RES ovarian) | growth (OVCAR-3 ovarian) |
| --- | --- | --- | --- | --- | --- | --- | --- | --- | --- |
| O=C(CSc1ccc(-c2ccc(Cl)cc2)nn1)Nc1ccc(Cl)c(C(F)(F)F)c1 | 66.8% | 76.4% | 79.6% | 76.1 | 75.4 | 70.9% | 70.6 | 27.9% |  |
| C=C1CCC2C3(C)COC(c4c(F)cccc4F)OC3CCC2(C)C1C/C=C1/C(=O)OCC1O (stereo unspecified) | 15.3% | -42.5% (active) | -10% (active) | 12.4 | 54.7 | -26.7% (active) |  | -15.1% (active) | -67.9% (active) |
| COc1ccccc1[C@H]1C(C(=O)c2ccc(O)cc2)C2(N[C@@H]1c1ccccc1)C(=O)Nc1ccc(Br)cc12 (stereo partly specified) | 30.3% | 37.5% | 62.7% | 41.1 | 61.4 | 19.2% |  | 57.7% |  |
| COc1ccc(-c2nc(S(=O)(=O)c3ccc(C)cc3)c(S(=O)(=O)CC(=O)N(C)Cc3ccccc3)o2)cc1 | -35.3% (active) | 29.2% | 63.1% | 68.5 | 98.4 | 66.3% |  | 28.8% | 1.33% (active) |

Reference: PubChem BioAssay (NCI)
